# Several values for one entry are separate records, joined by “and”; a condition that tells them apart may be missing. Equal entries are not always repeated. Hit rate of the full screen: of about 5,500 compounds, about 2,000 (36%) were called active. Not shown: some 18% with an inconclusive outcome. No stated cut-off is given here; in the data, active means normalized growth mostly below about 0.91 (no sharp cut-off); inconclusive means no clear call, values can overlap the other calls; inactive means mostly above about 0.92. The list shows a part of the results. A structure can be active in one record and inactive in another.
# Assay: chemical genetic growth profiling, strain panel (AID 1159580);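 further: tested at 20 µM; growth read once vehicle control cultures reached saturation at 30 °C; 1 = growth at the plate median or of vehicle wells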
# Conditions: growth OD
compound,measurement,setting,value
NCC(O)c1ccc(O)cc1 (stereo not given),normalized growth,"S. cerevisiae deletion strains, locus YKL009W, strain mrt4, stronger effect = lower value",1.01 (inactive)
same,normalized growth,"S. cerevisiae deletion strains, locus YKL068W, stronger effect = lower value",0.984 (inactive)
same,normalized growth,"S. cerevisiae deletion strains, locus YKL085W, strain MDH1 (second series), stronger effect = lower value",0.989 (inactive)
same,normalized growth,"S. cerevisiae deletion strains, locus YKL085W, strain MDH1, stronger effect = lower value",0.989 (inactive)
same,normalized growth,"S. cerevisiae deletion strains, locus YKL160W, strain elf1, stronger effect = lower value",0.998 (inactive)
same,normalized growth,"S. cerevisiae deletion strains, locus YKL190W, strain CNB1, stronger effect = lower value",1 (inactive)
same,normalized growth,"S. cerevisiae deletion strains, locus YKR001C, strain vps1, stronger effect = lower value",0.967 (inactive)
same,normalized growth,"S. cerevisiae deletion strains, locus YKR026C, strain gcn3, stronger effect = lower value",0.998 (inactive)
same,normalized growth,"S. cerevisiae deletion strains, locus YKR091W, strain srl3, stronger effect = lower value",0.999 (inactive)
same,normalized growth,"S. cerevisiae deletion strains, locus YLL001W, strain dnm1, stronger effect = lower value",1 (inactive)
same,normalized growth,"S. cerevisiae deletion strains, locus YLL026W, stronger effect = lower value",0.99 (inactive)
same,normalized growth,"S. cerevisiae deletion strains, locus YLL041C, strain sdh2, stronger effect = lower value",1.01 (inactive)
same,normalized growth,"S. cerevisiae deletion strains, locus YLR027C, strain aat2, stronger effect = lower value",0.993 (inactive)
same,normalized growth,"S. cerevisiae deletion strains, locus YLR039C, strain RIC1, stronger effect = lower value",1.02 (inactive)
same,normalized growth,"S. cerevisiae deletion strains, locus YLR058C, strain SHM2, stronger effect = lower value",0.995 (inactive)
same,normalized growth,"S. cerevisiae deletion strains, locus YLR102C, strain apc9, stronger effect = lower value",0.972 (inactive)
same,normalized growth,"S. cerevisiae deletion strains, locus YLR113W, strain HOG1, stronger effect = lower value",1.02 (inactive)
same,normalized growth,"S. cerevisiae deletion strains, locus YLR221C, strain rsa3, stronger effect = lower value",1 (inactive)
same,normalized growth,"S. cerevisiae deletion strains, locus YLR258W, strain gsy2, stronger effect = lower value",1.01 (inactive)
same,normalized growth,"S. cerevisiae deletion strains, locus YLR262C, strain YPT6 (second series), stronger effect = lower value",0.983 (inactive)
same,normalized growth,"S. cerevisiae deletion strains, locus YLR262C, strain YPT6, stronger effect = lower value",1.06 (inactive)
same,normalized growth,"S. cerevisiae deletion strains, locus YLR268W, strain sec22, stronger effect = lower value",0.922 (inactive)
same,normalized growth,"S. cerevisiae deletion strains, locus YLR320W, strain mms22, stronger effect = lower value",1.04 (inactive)
same,normalized growth,"S. cerevisiae deletion strains, locus YLR330W, strain CHS5, stronger effect = lower value",0.996 (inactive)
same,normalized growth,"S. cerevisiae deletion strains, locus YLR342W, strain FKS1 (second series), stronger effect = lower value",1.03 (inactive)
same,normalized growth,"S. cerevisiae deletion strains, locus YLR342W, strain FKS1, stronger effect = lower value",0.981 (inactive)
same,normalized growth,"S. cerevisiae deletion strains, locus YLR357W, strain rsc2, stronger effect = lower value",0.973 (inactive)
same,normalized growth,"S. cerevisiae deletion strains, locus YLR370C, strain arc18, stronger effect = lower value",1.01 (inactive)
same,normalized growth,"S. cerevisiae deletion strains, locus YLR371W, strain rom2, stronger effect = lower value",0.981 (inactive)
same,normalized growth,"S. cerevisiae deletion strains, locus YLR384C, strain iki3, stronger effect = lower value",1 (inactive)
same,normalized growth,"S. cerevisiae deletion strains, locus YLR418C, strain cdc73, stronger effect = lower value",0.967 (inactive)
same,normalized growth,"S. cerevisiae deletion strains, locus YML016C, strain PPZ1, stronger effect = lower value",0.998 (inactive)
same,normalized growth,"S. cerevisiae deletion strains, locus YML032C, strain rad52, stronger effect = lower value",0.962 (inactive)
same,normalized growth,"S. cerevisiae deletion strains, locus YML120C, strain ndi1, stronger effect = lower value",1.01 (inactive)
same,normalized growth,"S. cerevisiae deletion strains, locus YML124C, strain tub3, stronger effect = lower value",0.99 (inactive)
same,normalized growth,"S. cerevisiae deletion strains, locus YMR058W, strain fet3, stronger effect = lower value",1.02 (inactive)
same,normalized growth,"S. cerevisiae deletion strains, locus YMR078C, strain ctf18, stronger effect = lower value",0.968 (inactive)
same,normalized growth,"S. cerevisiae deletion strains, locus YMR125W, strain sto1, stronger effect = lower value",0.993 (inactive)
same,normalized growth,"S. cerevisiae deletion strains, locus YMR129W, stronger effect = lower value",1.01 (inactive)
same,normalized growth,"S. cerevisiae deletion strains, locus YMR205C, strain PFK2, stronger effect = lower value",0.994 (inactive)
same,normalized growth,"S. cerevisiae deletion strains, locus YMR223W, strain ubp8, stronger effect = lower value",0.997 (inactive)
same,normalized growth,"S. cerevisiae deletion strains, locus YMR231W, strain pep5, stronger effect = lower value",0.995 (inactive)
same,normalized growth,"S. cerevisiae deletion strains, locus YMR263W, strain SAP30, stronger effect = lower value",0.727 (active) and 1 (inactive)
same,normalized growth,"S. cerevisiae deletion strains, locus YMR307W, strain GAS1, stronger effect = lower value",0.985 (inactive)
same,normalized growth,"S. cerevisiae deletion strains, locus YNL067W, strain RPL9B, stronger effect = lower value",0.991 (inactive)
same,normalized growth,"S. cerevisiae deletion strains, locus YNL071W, strain lat1, stronger effect = lower value",1.01 (inactive)
same,normalized growth,"S. cerevisiae deletion strains, locus YNL128W, strain TEP1, stronger effect = lower value",0.993 (inactive)
same,normalized growth,"S. cerevisiae deletion strains, locus YNL153C, strain GIM3, stronger effect = lower value",0.991 (inactive) and 1.02 (inactive)
same,normalized growth,"S. cerevisiae deletion strains, locus YNL175C, strain NOP13, stronger effect = lower value",1.01 (inactive)
same,normalized growth,"S. cerevisiae deletion strains, locus YNL183C, strain NPR1, stronger effect = lower value",0.918 (inactive)
same,normalized growth,"S. cerevisiae deletion strains, locus YNL197C, strain WHI3, stronger effect = lower value",1.04 (inactive)
same,normalized growth,"S. cerevisiae deletion strains, locus YNL209W, strain ssb2, stronger effect = lower value",1.02 (inactive)
same,normalized growth,"S. cerevisiae deletion strains, locus YNL224C, strain SQS1, stronger effect = lower value",1.01 (inactive)
same,normalized growth,"S. cerevisiae deletion strains, locus YNL233W, strain BNI4, stronger effect = lower value",0.977 (inactive)
same,normalized growth,"S. cerevisiae deletion strains, locus YNL248C, strain rpa49, stronger effect = lower value",1.02 (inactive)
same,normalized growth,"S. cerevisiae deletion strains, locus YNL250W, strain rad50, stronger effect = lower value",0.976 (inactive)
same,normalized growth,"S. cerevisiae deletion strains, locus YNL271C, strain bni1, stronger effect = lower value",0.967 (inactive)
same,normalized growth,"S. cerevisiae deletion strains, locus YNL298W, strain CLA4, stronger effect = lower value",0.966 (inactive)
same,normalized growth,"S. cerevisiae deletion strains, locus YNL307C, strain MCK1, stronger effect = lower value",0.985 (inactive)
same,normalized growth,"S. cerevisiae deletion strains, locus YNL322C, strain KRE1 (second series), stronger effect = lower value",1 (inactive)
same,normalized growth,"S. cerevisiae deletion strains, locus YNL322C, strain KRE1, stronger effect = lower value",0.999 (inactive) and 1.02 (inactive)
same,normalized growth,"S. cerevisiae deletion strains, locus YNR049C, strain mso1, stronger effect = lower value",1 (inactive)
same,normalized growth,"S. cerevisiae deletion strains, locus YNR052C, strain pop2, stronger effect = lower value",0.982 (inactive)
same,normalized growth,"S. cerevisiae deletion strains, locus YOL006C, strain TOP1, stronger effect = lower value",0.943 (inactive)
same,normalized growth,"S. cerevisiae deletion strains, locus YOL012C, strain htz1",2.07 [resistant] (active)
same,normalized growth,"S. cerevisiae deletion strains, locus YOL147C, strain pex11, stronger effect = lower value",0.976 (inactive)
same,normalized growth,"S. cerevisiae deletion strains, locus YOR001W, strain rrp6, stronger effect = lower value",0.989 (inactive)
same,normalized growth,"S. cerevisiae deletion strains, locus YOR061W, strain CKA2, stronger effect = lower value",0.991 (inactive)
same,normalized growth,"S. cerevisiae deletion strains, locus YOR069W, strain VPS5, stronger effect = lower value",0.995 (inactive)
same,normalized growth,"S. cerevisiae deletion strains, locus YOR070C, strain gyp1, stronger effect = lower value",1 (inactive)
same,normalized growth,"S. cerevisiae deletion strains, locus YOR080W, strain dia2, stronger effect = lower value",0.985 (inactive)
same,normalized growth,"S. cerevisiae deletion strains, locus YOR083W, strain WHI5 (second series), stronger effect = lower value",1.01 (inactive)
same,normalized growth,"S. cerevisiae deletion strains, locus YOR083W, strain WHI5, stronger effect = lower value",0.977 (inactive)
same,normalized growth,"S. cerevisiae deletion strains, locus YOR106W, strain vam3, stronger effect = lower value",1.02 (inactive)
same,normalized growth,"S. cerevisiae deletion strains, locus YOR136W, strain idh2, stronger effect = lower value",0.982 (inactive)
same,normalized growth,"S. cerevisiae deletion strains, locus YOR144C, strain elg1, stronger effect = lower value",0.976 (inactive)
same,normalized growth,"S. cerevisiae deletion strains, locus YOR184W, strain ser1, stronger effect = lower value",0.971 (inactive)
same,normalized growth,"S. cerevisiae deletion strains, locus YOR231W, strain MKK1, stronger effect = lower value",1.01 (inactive)
same,normalized growth,"S. cerevisiae deletion strains, locus YOR265W, strain rbl2, stronger effect = lower value",1 (inactive)
same,normalized growth,"S. cerevisiae deletion strains, locus YOR270C, strain vph1, stronger effect = lower value",1.06 (inactive)
same,normalized growth,"S. cerevisiae deletion strains, locus YOR290C, strain snf2, stronger effect = lower value",1 (inactive)
same,normalized growth,"S. cerevisiae deletion strains, locus YOR316C, strain cot1, stronger effect = lower value",0.974 (inactive)
same,normalized growth,"S. cerevisiae deletion strains, locus YPL051W, strain arl3, stronger effect = lower value",0.995 (inactive)
same,normalized growth,"S. cerevisiae deletion strains, locus YPL055C, strain LGE1, stronger effect = lower value",1.02 (inactive) and 1.01 (inactive)
same,normalized growth,"S. cerevisiae deletion strains, locus YPL078C, strain atp4, stronger effect = lower value",1.01 (inactive)
same,normalized growth,"S. cerevisiae deletion strains, locus YPL106C, strain sse1, stronger effect = lower value",0.971 (inactive)
same,normalized growth,"S. cerevisiae deletion strains, locus YPL240C, strain hsp82, stronger effect = lower value",1 (inactive)
same,normalized growth,"S. cerevisiae deletion strains, locus YPL241C, strain CIN2, stronger effect = lower value",1 (inactive) and 1.01 (inactive)
same,normalized growth,"S. cerevisiae deletion strains, locus YPL256C, strain CLN2, stronger effect = lower value",0.97 (inactive)
same,normalized growth,"S. cerevisiae deletion strains, locus YPR119W, strain clb2, stronger effect = lower value",0.968 (inactive)
same,normalized growth,"S. cerevisiae deletion strains, locus YPR141C, strain kar3, stronger effect = lower value",0.976 (inactive)
same,normalized growth,"S. cerevisiae deletion strains, locus YPR163C, strain tif3, stronger effect = lower value",0.971 (inactive)
same,normalized growth,"S. cerevisiae deletion strains, locus YPR167C, strain met16, stronger effect = lower value",0.974 (inactive)
same,normalized growth,"S. cerevisiae deletion strains, strain wtn01, stronger effect = lower value",0.969 (inactive)
same,normalized growth,"S. cerevisiae strains, strain wild type, stronger effect = lower value",1 (inactive)
